An excerpt weighted towards active compounds, which were near 21% of everything screened.
Pf growth 48h – P. falciparum growth inhibition at 48 hours (one generation); P. falciparum luciferase growth in erythrocytes, 48 h; Potency, µM (titrated, usually from 28.7 µM), for inactives: top-dose activity change, negative = inhibition, actives largely listed as inhibitors; 5.9% of 310,000 active; also: potency is read from the fitted curve at half-maximal effect; % is scaled to controls: 0 for no effect and ±100 for the full control effect
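A one-generation exposure of luciferase-tagged malaria parasites in RPMI 1640/Albumax erythrocyte culture, 37 C and 5% CO2. Inhibition is inferred from decreased luminescence after adding detection reagent.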
Cycloheximide cs – affects cycloheximide protein synthesis inhibition readout, counter-screen; max response, %; 12% of 300,000 active; cell reporter, cycloheximide protein synthesis inhibition counterscreen; in the data active = max response mostly above about 13%, no sharp cut-off; inactive = mostly below about 14%; also: read at 38.3 µM for the half of the compounds with a filed dose; 0% is about no effect
HCV inhibitor – HCV inhibition; Potency, µM (highest dose often 41.8 µM), for the others: at the top dose activity change, negative = inhibition, usual class: inhibitors; Huh7.5.1 HCVcc-Cre infection, luciferase reporter, 44 h; AID 651820; 3.4% of 340,000 active; also: potency is read from the fitted curve at half-maximal effect; % is scaled to controls: 0 for no effect and ±100 for the full control effect
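Cells seeded at 1,000/well and cultured 4 h, then compounds added followed by HCVcc-Cre virus (~0.5 moi). After 44 h further culture, luciferase substrate was added, plates held 15 min at room temperature, and luminescence read for 15 sec.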
Shiga toxin inh – inhibitors of Shiga toxin in Vero cells; Vero cells, Shiga toxin protein synthesis inhibition reporter; inhibition, % at 38.7 µM; 9.2% of 290,000 active; in the data active = inhibition mostly above about 28%, no sharp cut-off; inactive = mostly below about 43%; also: 0% is about no effect
AMA1 RON2 block – inhibitors of Plasmodium falciparum AMA1-RON2 interaction | 0.2% of 360,000 active | AID 720542 | Potency, µM (titrated, usually from 58.2 µM), inactives show top-dose activity change, negative = inhibition, most hits filed as inhibitors | AlphaScreen AMA1-biotinylated RON2 peptide binding;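 also: potency is read from the fitted curve at half-maximal effect; 0% = vehicle wells and -100% = peptide control; nearly all actives have a fitted effect of over 45% in size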
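AMA1 (3D7) with his tag at 25 nM final met compounds first, then biotinylated RON2 peptide at 25 nM; detection used donor plus acceptor beads, 10 µg/mL apiece, read by AlphaScreen after 30 min at room temperature.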
Pf growth 96h – inhibits malaria parasite growth, 96 h; P. falciparum luciferase reporter growth, 96 h; Potency, µM (doses to about 28.7 µM), without a hit: at the highest dose activity change, negative = inhibition, usual class: inhibitors; 6.9% of 320,000 active; AID 504834; also: potency is read from the fitted curve at half-maximal effect; % is scaled to controls: 0 for no effect and ±100 for the full control effect
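Compounds incubated with erythrocytes infected by luciferase-expressing P. falciparum (2% hematocrit, 0.05% parasitemia final) for 96 hours, 37 C in 5% CO2. Growth inhibition scored as decreased luciferase luminescence.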
Starred values were filed as active, the others as inactive; u = inconclusive; x = no result shown; [ ] = another dose, or the depositor's remark. Unless noted, calls follow the shape of the dose curve; as a rule, active = well fitted curve in the direction sought with a large enough effect; inconclusive = small, poorly fitted or top-dose-only effect, or another doubt; inactive = no such curve, though single readings can be large; an effect the other way counts as inactive or inconclusive.

SMILES	Pf growth 48h	Cycloheximide cs	HCV inhibitor	Shiga toxin inh	AMA1 RON2 block	Pf growth 96h
Clc1ccc(-c2nc(-c3ccncc3)no2)c(Cl)c1	x	x	9.6%	x	-9.1%	x
C/C(=N/Nc1ncc(Br)cn1)c1ccc(Br)cc1	23.0%	2.4	u	33.3	109.9%	u
CCN(CC)S(=O)(=O)c1ccc(N2CCOCC2)c(NC(=O)C23CC4CC(CC(Cl)(C4)C2)C3)c1	8.28µM*	0.6	u	-5.9	-19.2%	3.7µM*
O=C(COc1ccc(Cl)cc1)Nc1ncc([N+](=O)[O-])s1	198.9%	47.6*	u	146.5*	-8.0%	-19.4%
CC1(C)CC(=O)C(C=Nc2ccccc2C(=O)O)=C(O)C1	1.8%	11.0	2.5%	12.3	18.3%	55.1%
CCSc1cc(C)nc2c(-c3ccccc3)cnn12	406.3%	52.5*	10µM*	69.2*	-1.7%	120.6%
CCOC(=O)Nc1ccc2c(COC(=O)CNS(=O)(=O)c3cccc(Br)c3)cc(=O)oc2c1	36.3%	-1.3	-6.0%	-2.6	7.1%	64.4%
Cc1cc(N(C)C)c(C#N)c(NCc2ccccc2)n1	1.6%	-4.0	-8.8%	21.8	19.4%	u
CC(=O)OCC(NC(=O)C(CCCCNC(=O)OCc1ccccc1)NC(=O)OC(C)(C)C)C1OC(n2ccc(=O)[nH]c2=O)C(OC(C)=O)C1OC(C)=O (centres undefined)	x	-2.9	x	-8.5	x	x
COc1ccc(CN2C(=O)c3ccccc3C2c2nnnn2-c2c(C)cccc2C)cc1OC (centres undefined)	x	x	x	x	-5.9%	x
CCOC(=O)c1sc2nc3c(cc2c1N)COC(C(C)C)C3 (centres undefined)	158.2%	56.9*	-8.2%	157.5*	19.1%	142.2%
C=CCOc1ccc2c(OC)c3ccoc3nc2c1OC	16.3%	25.8*	u	39.1*	-0.8%	u
O=C(Nc1ccc(F)c(Cl)c1)N1CCCCCC1	50.6%	25.6*	15.9%	52.2*	-3.1%	-44.0%
Cc1ccc(-c2nnc(CSc3nc4cc5c(cc4cc3C)OCO5)o2)cc1	9.3%	-4.5	u	-5.1	-2.3%	13.1µM*
C/C(=N/NC(=O)c1ccoc1C)c1ccc(N2CCOCC2)cc1	67.0%	62.4*	37.3%	114.7*	6.2%	12.5%
CC(C)Cn1c(SCC(=O)c2ccc(Cl)s2)nnc1-c1ccco1	x	32.9*	-16.0%	72.4	-13.5%	11.7µM*
NC(=S)N/N=C/c1ncc(C(F)(F)F)cc1Cl	1.47µM*	-0.4	5.62µM*	10.9	67.1%	3.29µM*
CN(C)S(=O)(=O)c1ccc(C(=O)OCCc2ccccc2)cc1	32.2%	39.3*	8.9%	32.8	16.2%	-20.0%
Cc1cc(N2CCCC2)ccc1/C=C1\NC(=S)N(C)C1=O	81.9%	21.4*	u	27.8	-9.8%	0.0%
COc1ccc(F)cc1C(=O)C1CCCN(C(=O)c2ccccc2N(C)C)C1 (centres undefined)	u	11.6	-18.0%	-1.2	0.0%	u
Cn1c(=O)c2c(nc3n2CC(COc2ccc(Cl)cc2)O3)n(C)c1=O (centres undefined)	-10.7%	-2.4	-25.6%	-12.4	-5.6%	u
CN1C(=O)c2ccc(N3CCCC3)cc2C1=O	81.5%	15.2*	u	55.1*	28.0%	29.4%
CC(=O)Nc1cccc(-c2ccnc3c2CC(C(=O)Nc2ccc(Cl)cc2)O3)c1 (centres undefined)	x	x	x	x	-26.1%	x
Cn1c(=NC(=O)CCl)sc2ccccc21	u	28.4*	2µM*	46.0	-2.4%	5.22µM*
CCS(=O)(=O)c1ccc2oc(Nc3ccccc3Cl)nc2c1	207.6%	44.6*	-24.5%	79.8*	0.0%	299.5%
SMILES	Pf growth 48h	Cycloheximide cs	HCV inhibitor	Shiga toxin inh	AMA1 RON2 block	Pf growth 96h
S=C(NCC1(c2ccccc2)CCCC1)Nc1ccccc1	6.9%[0.00184 µM]	-6.2	10µM*	-6.9	11.9%	u
O=C(Nc1nccs1)C1CC(=O)N(CCc2ccc(F)cc2)C1 (centres undefined)	3.3%	-5.6	8.6%	-7.2	18.3%	12.1%
CC(O)CNCCCOc1ccc(Cl)cc1C(C)(C)C (centres undefined)	u	-1.5	11.2µM*	-14.1	-16.1%	64.0%[5.75 µM]
Cc1[nH]c(=O)c(C(=O)/C=C/c2ccccc2F)c2c1CCCC2	3.29µM*	-2.7	2.51µM*	-14.0	-7.5%	5.22µM*
COc1ccc(C#Cc2c(-c3ccsc3)oc3ccc(-c4cc(OC)c(OC)c(OC)c4)cc23)cc1	x	x	8.9%	x	0.0%	x
COc1cc2sc(C)nc2c2ccccc12	17.7%	1.1	10µM*	-2.2	0.0%	u
CC1(C)CNC(=O)c2sc(N3CCCCC3)nc2C1	67.0%	23.2*	-9.1%	55.9	-0.8%	-3.1%
COc1ccc(C2=Nc3ccccc3N(C(=O)c3ccc(C(F)(F)F)cc3)C2C(=O)NCc2ccccc2)cc1 (centres undefined)	x	x	x	x	-14.2%	x
COC(=O)CCC(=O)c1oc2ccccc2c1NC(=O)CCCN1C(=O)c2ccccc2C1=O	30.2%	12.5	-6.4%	21.6	7.6%	9.28µM*
Cc1csc(=O)n1CCC(=O)OCC(=O)c1ccc(Br)cc1	11.9%	x	36.2%	x	u	34.7%
CCN(C(=O)Cn1c(=O)n(-c2cc(OC)c(OC)c(OC)c2)c(=O)c2ccccc21)c1cccc(C)c1	-19.7%	-0.9	13.7%	-2.2	1.7%	-27.9%
CCOc1ccc(OCCSc2ccc(S(=O)(=O)N3CCN(C)CC3)cn2)cc1	u	x	11.2µM*	x	-28.7%	14.7µM*
O=C1C=C(c2ccc3[nH]ccc3c2)C[C@@H](c2ccc(Cl)cc2)C1	2.62µM*	x	u	x	0.0%	4.65µM*
C/C(=N\NC(=O)COc1cccc(C)c1)c1ccc2ccccc2c1O	u	-1.3	11.2µM*	6.7	112.9%	2.62µM*
C#CCOCCOCCOCCNc1nc(N2CCN(C(=O)CCCCCCCCCCNC(=O)Cn3cc(CCCCCN)nn3)CC2)nc(N2CCN(C(=O)CCCCCCCCCCNC(=O)[C@H](CO)n3cc(CCCCCN)nn3)CC2)n1	1.04µM*	x	31.6µM*	x	u	2.94µM*
CCC(C)(C(=O)NC1CCCCC1)N(C(=O)Cc1cccs1)c1ccccc1 (centres undefined)	-16.9%	-2.2	-15.0%	-14.3	-17.1%	56.6%
CCN(CC)S(=O)(=O)c1ccc(N2CCOCC2)c(NC(=S)NC(=O)c2ccco2)c1	2.62µM*	0.9	u	-13.6	34.1%	1.47µM*
CS(=O)(=O)N1CCC(C(=O)NCc2ccncc2)CC1	-3.2%	-1.5	-5.8%	18.9	-12.2%	19.5%
NNC(=O)c1ccc(COc2ccc3ccccc3c2)o1	-6.5%	18.6*	0.4%	34.1*	62.9%	u
